The values below come from PubChem BioAssay AID588493 (Sanford-Burnham Center for Chemical Genomics, 2011).

About 2,100 (0.58%) of roughly 360,000 compounds were called active.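 The calls were made as follows: active = inhibition at 20 µM, scaled to each plate's controls, above about 33% (limit read from the data); inactive = the rest.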 Many of the other results were omitted from the sample, so actives are more common in it than they were.

For orientation: inhibition means the change of the read-out against control, counted positive when it falls.

For the assay, the target named is 26S proteasome non-ATPase regulatory subunit 14 (Homo sapiens) (UniProt O00487). As to the kind of experiment: inhibition of 26S proteasome subunit Rpn11 – biochemical, fluorescence polarization, uHTS, primary screen (AID 588493). The note with it: human 26S proteasome, Ub4-pepOG fluorescence polarization; at 20 µM; active compounds read high; 20S core pre-blocked with epoxomicin. For orientation: Fluorescence polarisation rises when a labelled molecule tumbles more slowly, as on binding a larger partner.
Chain of 26S proteasome non-ATPase regulatory subunit 14 (Homo sapiens) (O00487 whole entry, looked up): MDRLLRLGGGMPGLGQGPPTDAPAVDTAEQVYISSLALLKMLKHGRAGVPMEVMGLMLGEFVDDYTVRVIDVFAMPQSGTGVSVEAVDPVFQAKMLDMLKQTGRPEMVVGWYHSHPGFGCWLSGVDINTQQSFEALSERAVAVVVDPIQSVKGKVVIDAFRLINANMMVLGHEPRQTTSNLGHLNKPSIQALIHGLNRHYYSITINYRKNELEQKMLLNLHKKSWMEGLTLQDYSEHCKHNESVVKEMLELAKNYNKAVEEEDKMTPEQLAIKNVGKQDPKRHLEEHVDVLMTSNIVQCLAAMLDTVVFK
Take `Cc1cc(C)cc(NC(=S)NCCCN2CCOCC2)c1`: the inhibition was 0.3% (inactive). For `O=C(NCc1nnnn1-c1ccc(Cl)cc1)c1ccc([N+](=O)[O-])o1`, the inhibition was -0.3% (inactive). `Cc1ccc(N=Cc2c(O)n(-c3nccs3)c(=O)c3ccccc23)c(C)c1`: the inhibition is -26.4% (inactive). Consider `O=C(Nc1ccc(N2CCCC2=O)cc1)c1cncc(Br)c1`, for which the inhibition is -4.8% (inactive). As for `C=CCNC(=O)C1CC=CCC1C(=O)O` (stereo not given), the figure is 3.6% (inactive); as for `CN(C)CCOc1cccc(Br)c1`, -7.4% (inactive); as for `CCOc1ccc(NC(=O)c2cccc3c2C(=O)N(CC2CCCO2)C3)cc1` (stereo not given), -0.9% (inactive).

Take `Cc1ccc(C2CCN(C(=S)Nc3cccc(Cl)c3)C2)cc1` (stereo not given): the inhibition was -2.1% (inactive).

As to `CC1(C(=O)NS(=O)(=O)c2ccccc2)CCN1C(=O)C1CCCCC1` (stereo not given), the inhibition is -2.7% (inactive).

As to `COc1ccc(OC(C)C(=O)Nc2cccnc2)cc1` (stereo not given), the inhibition was -6% (inactive). As for `Cc1cccc(OCCCC(=O)Nc2ccc(S(=O)(=O)N3CCCC3)cc2)c1`, the figure is -2.1% (inactive); as for `COc1ccc(Cn2c(O)c(/C=C3/C=CC=N3)c(=O)[nH]c2=O)cc1`, 14.5% (inactive).

For `CC(=O)Nc1ccccc1Sc1ccc2c3c(cccc13)C(=O)N(c1ccc(C)cc1)C2=O`, the inhibition is 48.3% (active). For `Cc1c(OC(C)C(=O)N[C@@H](Cc2ccccc2)C(=O)O)ccc2c3c(c(=O)oc12)CCCC3` (stereo not given in full) the value was -4.9% (inactive); for `CCCCCCSc1ccc([C@@H]2[C@@H]3C(=O)N(CC)C(=O)[C@@H]3[C@]3(C(=O)OC)CCCCN23)cc1OC`, 15.9% (inactive).

On to `Cc1cccc(Nc2ccccc2C(=O)NCc2ccco2)c1C`, for which the inhibition is 0.1% (inactive). As for `CC(=O)CSc1nc(CCc2ccccc2)c(C#N)c(=O)[nH]1`, the figure is -4.6% (inactive); as for `COCCNC(=S)N/N=C/c1c(C)[nH]c2ccccc12`, 17% (inactive); as for `CS(=O)(=O)c1ccc2c(c1)SC1=NC(=O)/C(=C/c3ccco3)C(=N)N12`, 76.1% (active).

As to `CCOc1cccc(/C=N/N2C(=O)CSC2=S)c1O`, the inhibition is 32.9% (inactive). Regarding `Cc1csc2nc(O)c(C(=O)NCCN3CCOCC3)c(=O)n12`, the inhibition is -3.8% (inactive).

On to `Cn1nnnc1SCC(=O)Nc1ccccc1C(=O)NC1CC1`, for which the inhibition is 5.5% (inactive). As for `COc1ccc2[nH]c3c(C)c4cc[n+](C)cc4c(C)c3c2c1`, the figure is 88.8% (active); as for `CCCCOC(=O)c1ccc(NC(c2ccc(C)cc2)P(=O)(OC)OC)cc1` (stereo not given), -3.9% (inactive).

Regarding `CCN1CCCC1CNC(=O)c1cc2c(=O)n(C)c3ccccc3c2n1C` (stereo not given), the inhibition is 66.2% (active). Take `C=CCn1c(SCC(=O)NCc2ccccc2)nnc1-c1cc(Br)ccc1O`: the inhibition was 37.3% (active).

`CC(C)CC(O)C1CCN(C(=O)CCc2nnc(-c3ccc4c(c3)OCO4)o2)CC1` (stereo not given): the inhibition was -1.9% (inactive).

Consider `COCCCNC(=S)N1CCN(c2nc(-c3cccc(OC)c3)cs2)CC1`, for which the inhibition was 5.4% (inactive). As to `Cc1oc2c(C)c3oc(=O)c(CC(=O)N[C@@H](CC(C)C)C(=O)N[C@@H](Cc4ccccc4)C(=O)O)c(C)c3cc2c1C`, the inhibition was 71.8% (active). As for `C/C(=N/NS(=O)(=O)c1ccccc1)c1ccc(NC(=O)C(F)(F)F)cc1`, the figure is -2% (inactive); as for `COc1ccccc1OCCn1c(SCC(N)=O)nc2ccccc21`, -6.3% (inactive); as for `NC(=O)COc1ccc(/C=N/NC(=O)C2CCCN2S(=O)(=O)c2ccc(Cl)cc2)cc1` (stereo not given), -4.1% (inactive).

`Cc1c(N=Nc2ccc(N(C)C)cc2)c(=O)n(-c2ccccc2)n1C`: the inhibition is 67.4% (active). As to `COc1ccc(NC(=S)N2CCC(NC(=O)c3cccc(F)c3)CC2)cc1`, the inhibition was 6.4% (inactive). As to `CN(C)S(=O)(=O)c1ccc(C(=O)NCC2(N3CCOCC3)CCCCC2)cc1`, the inhibition is 2.6% (inactive). Regarding `Cc1cc2c(cc1C)N1C(=O)c3cc4ccccc4cc3NC(=O)C1C(=O)N2` (stereo not given), the inhibition was 7% (inactive). For `CCOC(=O)c1cc(C(C)C)sc1NC(=O)COC(=O)c1nccnc1N`, the inhibition is 16.7% (inactive).

On to `Fc1ccc(CNc2nc3ccccc3n3nnnc23)cc1`, for which the inhibition was -38.7% (inactive).

`CC(=O)Nc1c2c(nn1-c1ccc(C)cc1C)CS(=O)C2` (stereo not given): the inhibition is 1.3% (inactive). Consider `CCC(=O)Nc1ccc2nc(C)n(Cc3ccccc3Cl)c(=O)c2c1`, for which the inhibition was -7.7% (inactive). As for `Cc1c(C=O)n(C)n(-c2ccccc2)c1=O`, the figure is 8.1% (inactive). For `NC(N)=N/N=C/c1ccc(OCc2ccc(Cl)cc2Cl)cc1` the value was 51.4% (active). As for `CCOc1ncccc1C(=O)OCC(=O)Nc1cccc(S(=O)(=O)N2CCCCCC2)c1`, the figure is 1.7% (inactive); as for `Cn1c2ccc(F)cc2c2nnc(NN)nc21`, 5.1% (inactive).

On to `CCCOc1ccc(Cn2c(O)cc(=O)[nH]c2=O)cc1`, for which the inhibition is 65.3% (active). Consider `Cc1ccc2c(c1)N(CC(=O)N1CCOCC1)C(=O)CO2`, for which the inhibition is -3.1% (inactive). For `COc1ccc(C2N=C(N)N=C(N)N2c2ccccc2)cc1OC` (stereo not given) the value was 6% (inactive); for `C=CCc1ccc(OCCOc2cccc(/C=N/n3cnnc3)c2)c(OC)c1`, -5.7% (inactive).

`CCOC(=O)c1cc(NC(=O)SCC(=O)O)c(C)nc1C`: the inhibition is 1% (inactive). For `O=C(CSc1ccc2nnc(-c3ccccc3)n2n1)N1CCCc2ccccc21` the value was 39.2% (inactive); for `COc1ccc(CNc2c(CO)cnc3c2cnn3C)cc1`, -6.6% (inactive); for `COc1ccc(C2c3[nH]c4ccccc4c3C[C@H]3C(=O)N(CC(C)C)CC(=O)N23)c(OC)c1` (stereo not given in full), -8.2% (inactive). As to `CCOc1ccc(-n2c(O)c(/C=N/Nc3nnc(C)c(=O)[nH]3)c3ccccc3c2=O)cc1`, the inhibition is 36.2% (active). For the compound `CC1(C)NC(=O)N(CCCCSc2ccc(Cl)cc2)C1=O`, the inhibition is 1.8% (inactive). As for `Cc1c(-c2ccccc2)cn2c1-c1ccc(C)n1CC2`, the figure is 44.5% (active); as for `CCOc1ccc2oc(C(=O)N(CC)CC(=O)Nc3ccc(NC(C)=O)cc3)c(C)c2c1`, 8.2% (inactive); as for `CC1(c2ccccc2)NC(=O)N(CC(=O)N2CC(=O)Nc3ccccc32)C1=O` (stereo not given), -0.8% (inactive). As to `CCOC(=O)C(=O)Nc1nc(-c2ccccc2)c(CC)s1`, the inhibition was 3.6% (inactive). For `CN(Cc1ccccc1F)c1cc2c(c3c1ccn3C)C1CCC2O1` (stereo not given) the value was 7.9% (inactive); for `COc1cc(CO)ccc1OCC(=O)Nc1cccc2ccccc12`, 1.6% (inactive).
